Screens from PubChem BioAssay.
ERG Ets-DNA blk – ERG Ets/DNA interaction inhibition. P11308. fluorescence polarization, His-ERG Ets domain / labelled DNA. Potency, µM (highest dose often 76.9 µM), without a hit: top-dose FP activity, negative = inhibition, most hits filed as inhibitors. 0.028% of 370,000 active; active = well fitted inhibition curve with a large enough effect in the polarisation, with a control signal flat; inconclusive = small, poorly fitted or top-dose-only effect, or effect the other way, or a change in a side signal; inactive = no such curve, though single readings can be large or run the other way; the % refers to the polarisation;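 also: polarization taken with two DNA probes labelled with fluorescein and Texas red; potency is read from the fitted curve at half-maximal effect; % of control where 0% means no effect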
Target sequence (P11308 whole entry, looked up, the tested form may be a part): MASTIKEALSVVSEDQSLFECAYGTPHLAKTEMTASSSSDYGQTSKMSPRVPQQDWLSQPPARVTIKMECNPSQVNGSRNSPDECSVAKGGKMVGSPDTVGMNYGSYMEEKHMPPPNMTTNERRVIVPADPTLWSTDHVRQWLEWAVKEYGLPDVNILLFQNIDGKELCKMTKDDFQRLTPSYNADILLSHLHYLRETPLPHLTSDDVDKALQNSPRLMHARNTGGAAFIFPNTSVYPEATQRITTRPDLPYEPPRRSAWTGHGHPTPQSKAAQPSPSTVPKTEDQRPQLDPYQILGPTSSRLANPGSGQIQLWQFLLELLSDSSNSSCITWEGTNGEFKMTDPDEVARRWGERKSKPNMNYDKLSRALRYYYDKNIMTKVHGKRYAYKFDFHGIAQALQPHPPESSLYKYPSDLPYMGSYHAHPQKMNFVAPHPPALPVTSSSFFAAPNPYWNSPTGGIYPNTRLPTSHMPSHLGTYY
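His-tagged ERG Ets domain (1 uM in the protein solution; 300mM KCl, 50mM Tris-HCl, 1mM EDTA, 1mM DTT, pH 7.5) received compound, then a probe mix of 5 nM fluorescein-DNA and 100nM Texas-615-DNA. Fluorescence polarization was read for both dyes.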
ALOX12 inh – inhibitors of human 12S-lipoxygenase ALOX12; P18054; purified 12hLO, xylenol orange hydroperoxide absorbance; Potency, µM (titrated, usually from 108 µM), without a hit: at the highest dose activity change, negative = inhibition, actives largely listed as inhibitors; 1.1% of 580,000 active; AID 1671190; also: potency is read from the fitted curve at half-maximal effect; % is scaled to controls: 0 for no effect and ±100 for the full control effect
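Hydroperoxide product was detected by ferrous iron/xylenol orange as the 573 to 405 nm absorbance ratio. Arachidonic acid at 40 uM (final) was turned over for 30 min at room temperature by 150 nM human 12hLO, pH 7.0 Hepes buffer, after 15 min compound preincubation.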
Nrf2 ARE act – Nrf2 pathway activation | AREc32 ARE-luciferase reporter (MCF7-derived line), luminescence, 24 h | Potency, µM (doses to about 46.1 µM), inactives show top-dose activation, most hits filed as activators | 0.31% of 410,000 active | AID 624171; also: potency is read from the fitted curve at half-maximal effect; % of control where 0% means no effect; nearly all actives have a fitted effect of over 65% in size
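Each well held 1000 AREc32 cells, which were incubated with compound for 24 hr at 37 deg C after overnight attachment, and ARE reporter activity was quantified by firefly luciferase luminescence.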
Nrf2 block – inhibitors of Nrf2 signaling; Potency, µM (doses to about 46 µM), for the others: top-dose activity change, negative = inhibition, actives largely listed as inhibitors; 2.1% of 360,000 active; A549 ARE-Fluc reporter, luciferase luminescence, 18-24 h; also: potency is read from the fitted curve at half-maximal effect; % is scaled to controls: 0 for no effect and ±100 for the full control effect; nearly all actives have a fitted effect of over 60% in size
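In this cell-based qHTS, ARE-driven firefly luciferase in A549 cells reports Nrf2 activity; the luminescent signal after BugLite lysis is the measured value, with a prior CellTiter-Fluor read for cell health.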
A549 viability – kills or reduces viability of A549 cells in Nrf2 counter-screen | A549 ARE-Fluc cells, CellTiter-Fluor viability, 18-24 h | Potency, µM (top dose mostly 46 µM), for inactives: top-dose activity change, negative = cytotoxicity, hits mostly inhibitors | 0.16% of 390,000 active; also: potency is read from the fitted curve at half-maximal effect; % is scaled to controls: 0 for no effect and ±100 for the full control effect
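A549 ARE-Fluc cells in 5% FBS OPTI-MEM, 5000 cells/well, rested 2 h then exposed to compounds in concentration-response for 18-24 h at 37 °C. Viability by CellTiter-Fluor fluorescence (Ex 405/Em 525) after 30 min; luciferase luminescence (BugLite, 15 min, RT) read afterwards.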
LDHA inh – LDHA (human) enzyme inhibition | purified LDHA, NADH/diaphorase-resazurin fluorescence; stronger effect = lower value | 0.15% of 480,000 active | AID 1347041 | activity change, % (values are at about 110 or 230 µM); in the data active = activity change below about -30%; inconclusive = mostly about -25% to -30%;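 also: plate controls were DMSO wells for no effect and wells without enzyme for full effect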
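Remaining NADH was detected by diaphorase (0.133 mg/mL) converting 37 µM resazurin to fluorescent resorufin, read at 0 and 20 minutes. The preceding 5-minute room-temperature reaction used 2 nM LDHA, 0.2 mM sodium pyruvate and 0.06 mM NADH at pH 7.4.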
* = called active by the depositor; ? = inconclusive; . = no result given; [ ] = another dose, or the depositor's remark. Hits are enriched below; roughly 2.7% of the tested compounds scored in any of these assays. Unless noted, calls follow the shape of the dose curve; as a rule, active = well fitted curve in the direction sought with a large enough effect; inconclusive = small, poorly fitted or top-dose-only effect, or another doubt; inactive = no such curve, though single readings can be large; an effect the other way counts as inactive or inconclusive.

SMILES	ERG Ets-DNA blk	ALOX12 inh	Nrf2 ARE act	Nrf2 block	A549 viability	LDHA inh
O=C1ON=C(c2ccccc2)/C1=C/c1ccc(-c2ccccc2[N+](=O)[O-])o1	1.2%	3.98µM*	29.8%	?	?	-4.4
COc1ccc(NS(=O)(=O)c2ccc(Oc3ncccn3)cc2)cc1	-2.1%	147.9%	0.1%	20.6µM*	-0.3%	-2.9
COc1ccc(NS(=O)(=O)c2ccc(-c3cc(C(F)(F)F)on3)s2)cc1OC	.	?	.	.	.	11.1
Cc1cccc(Nc2nc(-c3ccc(O)cc3O)cs2)n1	1.8%	25.1µM*	?	1.0%	-15.4%	0.4
O=C(/C=C/C=C/c1ccccc1)c1ccc2oc3ccccc3c2c1	.	?	.	.	.	-9.7
NCc1ccc(-c2ccc(O)cc2)cc1	.	-28.8%	.	.	.	1.5
O=C(O)c1cc(=O)c2cccc(O)c2[nH]1	.	-9.3%	.	16.8%	-10.8%	-4.9
CN1C(=O)C2(c3ccccc31)C1CCCC=C1C(C#N)=C(N)C2(C#N)C#N (stereo not drawn)	3.6%	44.7µM*	9.4%	-8.4%	-12.4%	10.8
O=C(Nc1cccs1)Nc1ccccc1Cl	1.0%	?	24.4%	-28.5%	-12.5%	-6.0
COc1cc(C(=S)N2CCN(CCO)CC2)ccc1OCc1ccc(C)cc1	.	?	.	.	.	5.7
Cc1ccc(-c2cc(C(=O)Nc3ccccn3)c3ccccc3n2)cc1	.	?	.	.	.	-2.2
Cc1nn(CCc2nc(-c3ccc4ccccc4c3)cs2)c2[nH]c(=O)cc(C(F)(F)F)c12	.	?	.	.	.	-0.4
COc1cc(F)c(S(=O)(=O)N2CCN(S(=O)(=O)c3cccc(NC(C)=O)c3)CC2)c(F)c1	.	.	.	-13.7%	11.8%	-6.0
CCc1ccccc1NC(=O)C1CC(c2ccc(F)cc2)=NO1 (stereo not drawn)	-2.4%	22.8%	-0.5%	?	3.2%	-2.0
CC(=O)C1=C(C)N(Cc2ccc(Br)cc2)C(=S)NC1c1cccc(Br)c1 (stereo not drawn)	.	31.6µM*	.	.	.	.
CCOc1ccc(S(=O)(=O)NCCc2sc(-c3cccc(F)c3)nc2C)cc1	.	-14.6%	.	.	.	14.5
N#Cc1ccccc1C(=O)c1ccc(Br)cc1	.	45.4%	.	.	.	1.1
COC(=O)C(N)Cc1ccc(O)c(O)c1 (stereo not drawn)	-3.5%	6.31µM*	3.2%	4.5%	0.2%	20.6
COc1ccc(C=C2C(=O)OC(C)(C)OC2=O)cc1OC	5.6%	-42.5%	-1.1%	-0.2%	-0.9%	2.3
O=C(NCCc1cccs1)c1ccc(Cn2c(SCc3ccc(F)cc3)nc3cccnc32)cc1	-0.7%	-6.0%	3.6%	18.4µM*	?	-8.2
CCCn1c(=O)sc2cc(NC(=O)c3ccc(OC)c(Br)c3)ccc21	6.2%	-13.1%	3.4%	16.4µM*	-12.9%	-9.1
CCCN(CC)c1ccc(/C=N/NC(=S)Nc2ccc(CC)cc2)cc1	.	?	.	.	.	-0.6
CCCn1nc(C(=O)Nc2nc(-c3ccccn3)cs2)c2ccccc2c1=O	2.8%	337.0%	3.0%	8.2µM*	-23.2%	2.2
C#CCN(Cc1ccc(F)cc1)C(=O)NCC1CCN(Cc2ccccc2)CC1	.	-17.2%	.	.	.	4.6
Cc1ccc(OCCC(=O)N2CCN(S(=O)(=O)c3cccs3)CC2)cc1	.	?	.	.	.	3.8
SMILES	ERG Ets-DNA blk	ALOX12 inh	Nrf2 ARE act	Nrf2 block	A549 viability	LDHA inh
S=c1[nH]cc(Cc2ccccc2)s1	-11.0%	7.94µM*	7.0%	-2.0%	-5.1%	-4.0
COC(=O)[C@H](Cc1ccccc1)NC(=O)Nc1ccc2oc(-c3cccnc3)nc2c1	.	?	.	.	.	10.3
CC(=O)c1ccc(S(=O)(=O)N(C)C(C)c2cc3ccccc3o2)cc1 (stereo not drawn)	.	-24.0%	.	.	.	-16.4
CCNC(=O)C1Cc2cc(S(=O)(=O)N(CC)CC)ccc2N1C(C)=O (stereo not drawn)	.	-5.6%	.	.	.	-0.4
COc1ccc(CNc2ncnc3c2CN(c2ccc(Cl)cc2)C(=O)N(C)C3)cc1	.	-11.8%	.	.	.	.
O=c1[nH]c(=O)c2nc(-c3ccc(Cl)cc3)cnc2[nH]1	6.6%	?	0.2%	-3.0%	11.5%	-9.9
COC(=O)c1ccc(C2C(C#N)=C(N)Oc3n[nH]c(-c4ccc(OC)cc4)c32)cc1 (stereo not drawn)	.	-55.2%	.	.	.	3.0
O=C1c2cccc(NCCNCCO)c2C(=O)c2cccc(NCCNCCO)c21	.	1.5%	-0.1%	10.3µM*	18.4µM*	9.2
Fc1ccc(NC(=S)NCCSc2ccc(Cl)cc2)cc1	.	?	.	.	.	4.3
C=CCSc1nnc(N2C(=O)C(O)=C(C(=O)c3ccco3)C2c2ccccc2F)s1 (stereo not drawn)	7.6%	0.631µM*	16.4%	12.5%	4.6%	1.0
Cc1[nH]n(-c2ccccc2)c(=O)c1C(c1cccc([N+](=O)[O-])c1O)c1c(C)[nH]n(-c2ccccc2)c1=O	-2.6%	25.1µM*	5.1%	-20.6%	0.5%	-5.0
N#Cc1ccc(-c2csc(NNC(=O)c3ccccc3)n2)cc1	-12.7%	0.0%	-1.1%	23.1µM*	-13.8%	-0.3
Nc1nc2c(s1)C(c1ccccc1OCc1ccccc1Cl)CC(=O)N2 (stereo not drawn)	.	0.891µM*	.	.	.	82.5
CCN1C(SCC(=O)Nc2ccccc2)=NS(=O)(=O)c2ccccc21	.	36.0%	.	.	.	4.7
CNC(=O)/C(C#N)=C\c1ccc(CNS(=O)(=O)c2ccc(Cl)cc2)o1	-4.4%	44.7µM*	-0.6%	-3.3%	-1.2%	-6.9
Cc1ccc(Sc2c(C#N)c(-c3ccccc3)nn2C)cc1	-8.5%	-11.7%	0.1%	5.8µM*	-27.7%[1.84 µM]	1.2
COc1ccc(N2CCN(C(C)C(=O)N3CCCC3)CC2)cc1 (stereo not drawn)	1.9%	-26.2%	-0.2%	7.1%	-2.1%	-38.0*
COc1cc(C(=O)NC2CCCc3c2[nH]c2ccccc32)cc(OC)c1OC (stereo not drawn)	.	35.5µM*	.	.	.	.
Cc1ccc(Nc2c(-c3ccccc3O)nc3cc(C)ccn23)cc1	3.2%	-13.4%	-0.7%	-11.3%	4.9%	0.4
Cc1cc(C(C)(C)C)oc1C(=O)N(CC(=O)NC1CCCC1)c1cccc(C(F)(F)F)c1	.	.	0.4%	20.6µM*	?	-8.2
Cc1cccc(N=C2NC(=O)S/C2=C\c2ccco2)c1	35.6%	?	?	?	-13.2%	5.1
O=C1C(Nc2ccccc2)=CC(c2ccc(O)cc2)N1c1ccccc1 (stereo not drawn)	-6.4%	-28.0%	1.1%	-0.6%	0.5%	0.0
COc1ccc(CNC(=O)Cc2c(C)c3c(OC)cc(C)cc3oc2=O)cc1	.	29.8%	.	.	.	15.5
CO/N=C\CC(=O)Nc1ccc(Cl)c(Cl)c1	-16.2%	39.8µM*	-0.9%[9.22 µM]	-9.4%	-3.4%	-0.5
